Laboratory results from PubChem BioAssay (NCATS).
Results filed as inconclusive are left out. Active and inactive are the calls of the source. The call rests on the fitted dose curve; in most records, active means well fitted curve in the direction sought with a large enough effect; inconclusive means small, poorly fitted or top-dose-only effect, or another doubt; inactive means no such curve, though single readings can be large; an effect the other way counts as inactive or inconclusive.

What was measured:
[1] = test system: CRL-7250; experiment: Cytotoxic Profiling of Annotated Libraries Using Quantitative High-Throughput Screening (AID 1296008); conditions: Five cell lines viability, CellTiter-Glo ATP luminescence, 48-72 h; max response: hits give low values; further: nearly all actives have a fitted effect of over 60% in size; on max response: on the % scale 0 is the no-effect control and ±100 the full control effect
How it was run: (§1)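 Compounds were pin-transferred onto cells and incubated 48 or 72 hr at 37 degree Celsius, 95% humidity. CellTiter-Glo was added, plates sat 10 min at room temperature, then ATP-coupled luminescence was imaged as the viability read-out.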

[2] = test system: HaCat; experiment: as above; conditions: Five cell lines viability, CellTiter-Glo ATP luminescence, 48-72 h; max response: hits give low values
How it was run: as §1

[3] = test system: KB-3-1; experiment: as above; conditions: Five cell lines viability, CellTiter-Glo ATP luminescence, 48-72 h; max response: hits give low values
How it was run: as §1

[4] = test system: NIH3T3; experiment: as above; conditions: Five cell lines viability, CellTiter-Glo ATP luminescence, 48-72 h; max response: hits give low values
How it was run: as §1

[5] = test system: HACAT; experiment: qHTS assay to identify novel small-molecules to repurpose for Merkel cell carcinoma treatment (AID 1296009); conditions: MCC and control cell lines, CellTiter-Glo viability, 72 h; at 44.8 µM (top of the series) unless noted; further: nearly all actives have a fitted effect of over 60% in size
How it was run: (§2)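 Cells exposed to NPC (8-point) and MIPE (11-point) compound dilutions for 72 hr at 37 degree celsius; viability read by CellTiter-Glo luminescence, normalized to no-cell and DMSO in-plate controls.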

[6] = test system: C33A; experiment: Primary qHTS to identify gynecologic anti-cancer compounds using libraries of approved drugs and bioactive compounds (AID 1345084); conditions: Gynecologic cancer cell panel viability, ATPlite luminescence, 48 h; series mostly up to 57.5 µM; further: on the % scale 0 is the no-effect control and ±100 the full control effect; nearly all actives have a fitted effect of over 55% in size
How it was run: (§3)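 Cell viability after 48 h drug treatment, ATPlite luminescence readout; five doses.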

[7] = test system: CAOV3; experiment: as above; conditions: Gynecologic cancer cell panel viability, ATPlite luminescence, 48 h; series mostly up to 57.5 µM
How it was run: as §3

[8] = test system: CASKI; experiment: as above; conditions: Gynecologic cancer cell panel viability, ATPlite luminescence, 48 h; series mostly up to 57.5 µM
How it was run: as §3

[9] = test system: Es-2; experiment: as above; conditions: Gynecologic cancer cell panel viability, ATPlite luminescence, 48 h; series mostly up to 57.5 µM
How it was run: as §3

[10] = test system: HeLa; experiment: as above; conditions: Gynecologic cancer cell panel viability, ATPlite luminescence, 48 h; series mostly up to 57.5 µM
How it was run: as §3

[11] = test system: Hek293T; experiment: as above; conditions: Gynecologic cancer cell panel viability, ATPlite luminescence, 48 h, control line for the selectivity index; series mostly up to 57.5 µM
How it was run: as §3

[12] = test system: JEG-3; experiment: as above; conditions: Gynecologic cancer cell panel viability, ATPlite luminescence, 48 h; series mostly up to 57.5 µM
How it was run: as §3

[13] = test system: OV90; experiment: as above; conditions: Gynecologic cancer cell panel viability, ATPlite luminescence, 48 h; series mostly up to 57.5 µM
How it was run: as §3

[14] = test system: NIH3T3; experiment: qHTS assay to identify novel small-molecules to repurpose for Merkel cell carcinoma treatment (AID 1296009); conditions: MCC and control cell lines, CellTiter-Glo viability, 72 h; series mostly up to 44.8 µM; further: nearly all actives have a fitted effect of over 60% in size
How it was run: as §2

CN(C)N(C)C(=O)[C@@]1(Cc2ccccc2)CCCN(C(=O)[C@@H](Cc2c[nH]c3ccccc23)NC(=O)C(C)(C)N)C1
inactive: max response [1] -26.9% | outcome [2] | max response [3] 4.19% | max response [4] -7.17% | outcome [5] | Potency [6] | Potency [7] | Potency [8] | Potency [9] | Potency [10] | Potency [11] | Potency [12] | Potency [13]

C=C(C)C1CCC2(C(=O)O)CCC3(C)C(CCC4C5(C)C(C=O)C(O)C(C)(C)C5CCC43C)C12 (stereo not drawn)
inactive: max response [1] -7.47% | outcome [2] | outcome [3] | max response [4] 0.383% | outcome [5] inactive [at 17.4 µM] | Potency [6] | Potency [7] | Potency [8] | Potency [9] | Potency [10] | Potency [11] | Potency [12] | Potency [13]

O=C(O)C1=CO[C@@H](O[C@@H]2O[C@H](CO)[C@@H](O)[C@H](O)[C@H]2O)[C@@H]2C(CO)=CC[C@H]12
inactive: max response [1] -1.39% | outcome [2] | max response [3] 6.01% | max response [4] -3.54% | outcome [5] | Potency [6] | Potency [7] | Potency [8] | Potency [9] | Potency [10] | Potency [11] | Potency [12] | Potency [13]

CCNC1(C(N)=O)CN(c2nc(C)nc3c(-c4ccc(Cl)cc4)c(-c4ccccc4Cl)nn23)C1
inactive: max response [1] -17.8% | outcome [2] | max response [3] -14.3% | max response [4] -3.55% | outcome [5] | Potency [6] | Potency [7] | Potency [8] | Potency [9] | Potency [10] | Potency [11] | Potency [12]

CC(C)(C)NC(=O)[C@H]1CC[C@H]2[C@@H]3CC[C@H]4NC(=O)CC[C@]4(C)[C@H]3CC[C@]12C
inactive: max response [1] -10.4% | outcome [2] | max response [3] -6.73% | max response [4] -8.88% | outcome [5] | Potency [6] | Potency [7] | Potency [8] | Potency [9] | Potency [10] | Potency [11] | Potency [12] | Potency [13]

CN1CCC(c2cn(C)c3ccc(OS(=O)(=O)c4c(F)cccc4F)cc23)CC1
inactive: outcome [1] | outcome [2] | max response [3] -7.12% | max response [4] 3.31% | outcome [5] | Potency [6] | Potency [7] | Potency [8] | Potency [9] | Potency [10] | Potency [11] | Potency [12]

COc1cc(C2OC(c3ccc(OC)c(OC)c3)C(C)C2C)ccc1O (stereo not drawn)
inactive: max response [1] -1.49% | outcome [2] | max response [3] -5.2% | max response [4] -6.22% | outcome [5] | Potency [6] | Potency [7] | Potency [8] | Potency [9] | Potency [10] | Potency [11] | Potency [12] | Potency [13]

O=[N+]([O-])c1ccc(Oc2ccc3c(c2)CCC(c2ccccc2)O3)nc1 (stereo not drawn)
inactive: outcome [1] | outcome [2] | max response [3] -24.2% | max response [4] -17% | outcome [5] | Potency [6] | Potency [7] | Potency [8] | Potency [9] | Potency [10] | Potency [11] | Potency [12] | Potency [13]

O=C(Nc1cc(C(F)(F)F)ccc1N1CCCCC1)c1ccncc1
inactive: max response [1] -7.1% | outcome [2] | max response [3] -6.53% | max response [4] 1.75% | outcome [5] | Potency [6] | Potency [7] | Potency [8] | Potency [9] | Potency [10] | Potency [11] | Potency [12] | Potency [13]

O=C(O)c1cc(N(Cc2ccc(C3CCCCC3)cc2)C(=O)c2ccc(Oc3ccccc3)cc2)ccc1O
inactive: max response [1] -16.9% | outcome [2] | outcome [3] | max response [4] -0.211% | outcome [5] | Potency [6] | Potency [7] | Potency [8] | Potency [9] | Potency [10] | Potency [11] | Potency [12] | Potency [13]

CC(=O)c1ccc2c(c1)[C@H](NC(=O)c1ccc(F)c(Cl)c1)[C@H](O)C(C)(C)O2
inactive: max response [1] -9.32% | outcome [2] | max response [3] 2.28% | outcome [4] | outcome [5] | Potency [14] | Potency [6] | Potency [8] | Potency [9] | Potency [10] | Potency [11] | Potency [12] | Potency [13]

COc1cc2nc(N3CCN(C(=O)COc4c(OC)cccc4C(C)C)CC3)nc(N)c2cc1OC
inactive: max response [1] 1.78% | outcome [2] | max response [3] 8.96% | outcome [4] | outcome [5] | Potency [14] | Potency [6] | Potency [8] | Potency [9] | Potency [10] | Potency [11] | Potency [12] | Potency [13]

C1=Cc2ccccc2C(=C2CCN(CCCCc3nn[nH]n3)CC2)c2ccccc21
inactive: outcome [1] | outcome [2] | max response [3] -8.87% | outcome [4] | outcome [5] | Potency [6] | Potency [7] | Potency [8] | Potency [9] | Potency [10] | Potency [11] | Potency [12] | Potency [13]

CCN(Cc1ccccc1)C(=O)Cn1c(=O)n(C)c2cnc(-c3ccccc3)nc21
inactive: max response [1] -1.74% | outcome [2] | outcome [3] | outcome [4] | outcome [5] | Potency [14] | Potency [6] | Potency [8] | Potency [9] | Potency [10] | Potency [11] | Potency [12] | Potency [13]

CN1CCN(C2=Nc3ccccc3Nc3ccc(Cl)cc32)CC1
inactive: max response [1] -0.222% | outcome [2] | max response [3] -4.21% | max response [4] 2.15% | outcome [5] | Potency [6] | Potency [7] | Potency [8] | Potency [9] | Potency [10] | Potency [11] | Potency [12] | Potency [13]
